Holding throughout (experiment): MAPPIT interaction score (arbitrary units); higher = stronger binary interaction signal, active = hit call of the paper
One assay deals with Not3. The note with it: MAPPIT configuration: N-N; pair source set: Finley_Y2H.
The target in another assay is Nup107. The note with it: MAPPIT configuration: N-C; pair source set: screen_4.
In another assay the target is dgt6. The note with it: pair source set: Lit-BM-16.
The target of another assay is Nup62. The note with it: MAPPIT configuration: N-N; pair source set: Finley_Y2H.
The target of another assay is PHDP. The following applies: MAPPIT configuration: N-N; pair source set: Curagen_low_conf.
The target of a further assay is Or49b. The note with it: MAPPIT configuration: N-N; pair source set: DPIM.
For a further assay, the target named is Su(var)2-10. The following applies: MAPPIT configuration: N-N; pair source set: DPIM.
In a further assay the target is Nup50. The note with it: MAPPIT configuration: N-N; pair source set: DPIM.
The next assay has as its target ND-ACP. The note with it: MAPPIT configuration: N-N; pair source set: Lit-BS-16.
In another assay the target is Nedd4. The note with it: pair source set: Lit-BM-16.
For the next assay, the target named is Nnk. The following applies: MAPPIT configuration: N-N; pair source set: Curagen_high_conf.
The target of the next assay is Nup153. The note with it: MAPPIT configuration: N-N; pair source set: DPIM.
Another assay addresses Pen. The note with it: MAPPIT configuration: N-N; pair source set: Lit-BM-16.
Another assay has as its target Naa30A. The following applies: MAPPIT configuration: N-N; pair source set: Curagen_high_conf.
The target in another assay is Nacalpha. The note with it: MAPPIT configuration: N-N; pair source set: DPIM.

Drawing on the supplement of paper PMC10105736, this text covers MAPPIT interaction score for eleven molecules.
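Note: HEK293T cells with Epo stimulation, STAT-responsive firefly luciferase reporter, fold induction versus unstimulated cells divided by the larger fold induction of two negative controls lacking either bait or prey.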

B1: Rga (protein)
chain: MANLNFQQPPRSIANAALAGRTTGGFGGSSLAGHVTPTSGMFQTDFANSYPGTANYGQAPQQQQQQQQQPQLSPNRNAQLSVGGPAISSGNRNANLFGQRQFVERRAMQGLGSGPMSNMGNFMQTGRGGYGTGGGGGGPLNNFHVFGGGGGSDTSTPALLDPTEFPSLTNARGQNDQTLPQSNPLQPPGSKPYGNFFTSFGMVKQPTSEQSEFTMSNEDFPALPGTQNSDGTTNAVGSVAGTGGSGGASTENHLDGTEKPMNSIVVSGSASGSSGSNVGVVGGNGLGAVGSGIGGLAVGGGGGAGSSGGGGVGGNAASGVVGGSHVGLVGSNSGIGGVNSVPNSNAMMGVGGGLGSGSGSSGSGAGGEHLNDNSSNDKLVKSGVQTSPDGKVTNIPATMVNNQFGMVGLLTFIRAAETDPNLVTLSLGTDLTGLGLNLNSQESLHTTFAGPFVAQPCRAQDVEFNVPPEYLINFAIRDKLTAPVLKKLQEDLLFFLFYTNIGDMMQLMAAAELHSREWRYHVEEKIWITRIPGIDQYEKNGTKERGTFYYFDAQSWKRLSKVFQIDPEKLDKCPNISAFMNGQSV
Take B1: the MAPPIT interaction score with Not3 is 0.172 (inactive).

B2: dgt4 (protein)
chain: METPPTPTTTTPPSLTTEGTMDDIQYLLHLEAMRRFQEDSRNVKRQVEEQVRIWLDAKCEYQRDFGRLARLLKCGALQAAVDAHRVSDVNQVDQAAKDIASLRSKLGSDLRPAILDSNDVKQCLEHLNTTHKPRLNLCRQQREFAQNQEALRSLRTAVDGLENGMEMGMIQAMDRLVEDLLPPRETNN
Take B2: the values for the MAPPIT interaction score in the assay with Nup107, with dgt6 (MAPPIT configuration: N-C) and with dgt6 (MAPPIT configuration: N-N) were 1.57 (inactive), 1.64 (inactive) and 4.36 (active), respectively.

B3: Nup54 (protein)
chain: MSFFGSNTSLGATSTPAKTTGGLFGSPFGGTAATSQPAPAFGAQATSTPAFGAQPATSAFGAGSAFGATAAAPAFGAATGTSAFGGSAFGSTPAFGAATTTTAGTGLGGGGFGGFGAAPATSQAGLFGAPATSAAPPAFSGFGQQAAASTAPASGFSGFGTTTTSAPAFGGFGTSQSTGFGGGAFGSTFGKPANTTVTPGFGGFGGTSFMLGQPQQQPAPISADEAFAQSILNVSIFGDERDKIVAKWNYLQATWGTGKMFYSQSAAPVDITPENVMCRFKAIGYSRMPGKDNKLGLVALNFCRELSAVKPHQQQVIQTLHSLFGSKPNMLVHIDSIKELENKKCQIVIYVEEKLQHAPNESKRILATELSNYLNQATLKPQLNNLGVVEALALVLPDEDQLREYLENPPRGVDPRMWRQANSDNPDPTLYIPVPMVGFNDLKWRVKCQEQETDTHALYIKKVESELTELKKRHATATAKILEHKRKLAELSHRILRIIVKQECTRKVGTSLTPEEEALRTKLQNMLAVVSAPTQFKGRLSELLSQMRMQRNQFAANGGAEYALDKEAEDEMKTFLTMQQRAMEVLSDTVNKDLRALDVIIKGLPELRQS
As for B3, the MAPPIT interaction score is 5.79 (active) with Nup62 and -0.274 (inactive) with PHDP.

B4: Atx2 (protein)
chain: MNNNSKRKTRPTGGGASGGISRYNSNDNSLRPTNNKAGAGGGNGGAAVRPSAQGVYNNTFFMHSATALVGSVVEVRLRSGNIYEGVFRTFSGNFDIALELPACIKSKNLPEEGKVPKHIIFPADTVVTIVAKDFDSQYATAGAFQTDGAISDKCNGARPDEKELEPWDSGANGDIDIELDSAANGWDPNEMFRKNENTFGVTSTFDDSLASYTVPLDKGDSLEFKEAEAKAEKLAAEIENNPTCRDRLDLENGDEEALFAAVERPSTEQDQRGDRGDRERNDRDREREERDRDRDRDRGNKPRGAGDFQLRETMSSDRYITKQTRSITGPQLSHVGMSSQGSGRDRDTRGDGSMMMQSGGGSGQGGSTQSTAALMLAGGLKGVGPAPSANASADSSSKYSGGSMVKRKTVPQGGKVMRNNVPTGGSNVSVSQGGNGNSVGQNKGGYQPSMGMPSQYSYQGNSQIMHGSSQYRNQSHMGGANKLNGDSNANTNKPLPQRQMRQYQGSQSNSSLNYGGEPQSLGKPVHGSHGGHPGQNSNSPPLQTAGPQQQQQQQQQQQQQQQQQQPPQQQQHQNIQPQGQNTQPARQVRTRDNQMQELRQFGQDFQLAPSNTSPPQQQQQQQQQQQQHQVQQQQQRALQQSASPPQQQQQQQQQQQHVVLHQVPQTHLHQAALSQPHYVPQQQPQQAPLPQQQHVPHHMQQKAQQQQLVETQHQHVQKQHQSQPQVQQPPPQLLQDPSQQPLPIYHTMPPPQTSPVVVTSPVLLEQPPPQPMPVVQQQQTQQLATPKPEVSPAPPSSNTTTPTGIASTPTAGVIASAGSEKTTPAAPTPTSNSATVPTGTAATAGGATGTTPVVKKHVLNPSAKPFTPRGPSTPNPSRPHTPQTPVPMTNIYTTTGGHVPPAANQPIYVMQPQHPFPPQTHPQAGQPPRLRRSNYPPMAASQMHVSASAATGQPLITAGPIPQFIQYGHAPHQQQFQSHTYAPMQMRVYPDQPQQLQFMTQTPQSTTPSPGQPHQQFHPPPQPSPAGGGPQPAFTPPTQAATYQLMCVHPQSLLANHYFPPPTPQHPQQNQQQYQIVMQQHQPQ
With B4, the MAPPIT interaction score is -0.465 (inactive) in the assay with Or49b and 0.0668 (inactive) with Su(var)2-10.

B5: Nubp2 (protein)
chain: MLDKVKNVIVVLSGKGGVGKSTVSTQLSLALRKNGFKVGLLDIDLCGPSVPYLLGLEGRDIFQCDDGWVPVYTDESQTLAVMSIGFLLKNREDPVIWRGPKKTMMIRQFLTDVRWDELDYLIIDTPPGTSDEHITVMECLKEVGCHGAIIVTTPQEVALDDVRKEITFCKKTGINILGIVENMSGFVCPHCTSCTNIFSSNGGVSLATYAQVPHLGTLPIDPRVGILAGTTTSVLDELPDSTTAEVLTHIVEKLKTMLVS
B5: the MAPPIT interaction score with Nup50 was -0.182 (inactive).

B6: DENR (protein)
chain: MTNEDVGTNSVADRLQLGPREGVTYPIQMKYCGHCTMPIEYCEYYPEYEKCKEWLELHMPDDFERLKIEEEAAAADGTDDDKKRQKRGGKGLLRVKKKEDVPKRICVSRAARGKKKSVTVVTGLSTFDIDLKVAAKFFGTKFACGSSVTGDDEIVIQGDVKDDLFDVIPEKWAEIDEDVIEDLGDQKRT
With B6, in the assay with ND-ACP, the MAPPIT interaction score was 1.72 (inactive).

B7: comm (protein)
chain: MISTTDYPTVETTTTAEELYAEYISAPASSMSPAAIAEHLQQNQITFEIPSAHDLRHIDALNSFNALLQRIGNAAVSYDPAPPSGWSPDGSISTEQLSKSVVLDLADLRDRSEESGESSWWSQIFGDADMHVIINYLWIGVVSSLVILSLVFILFSCYFYRKFRTWKKCNKDIRAQIHAASDSYSSHLVGCDASRLLLHQQMQHPHHRSSEAGFYQIESPPCYTIATGLPSYDEALHHQPRHFAYGMKFVYPSLAAVHHHHHCISNWEKQEPLNKLQKCKLSAAAAVEEDKADSSSSTSASASPSSSESSNLATATPAICINMPSGRQDEEVDNSDSDSAIAVAVAVAQSLQPAAPADDDCASLVVVVAA
B7: the results for the MAPPIT interaction score in the assay with Nedd4 (MAPPIT configuration: N-C) and with Nedd4 (MAPPIT configuration: N-N) were 1.86 (inactive) and -0.264 (inactive), respectively.

B8: mei-S332 (protein)
chain: MGSKVEQQYKLLNAELMDQVQKQRLEIGEYRKRVISLEREIMDIREEHVLQNHRQRMENISIVRSLMLSLNVDSDSLAVRQEPAPAAQINRPSGPRRSSREICKDMRRTCALARTTRPISPRRSSSVTSTVSSTSRRSSAEVQSEVVTTRIPEDRRANKPTPPPRRPAELVFDEDDSDDDFDEAVSPVEETQTEQNEENNRLFSIIEENGSEGESTDSSSSCEAIYCDTTFESSPPNAQVTVTPSGRALREVDTNIPVAVSLSRGKETGKGSWLAISVAVEDSPQEPSIQCPRLAVTRPSQSSGIFPDVNGLTPRRSLFNGIGKMAGSTSTPKSFLVEEMPSIRTRSRTAANKKSENTDMSSSFCNNSARPSRSCRPTSLVEPSLKNKLRNGSKGKAKAKK
Take B8: the MAPPIT interaction score in the assay with Nnk was -0.26 (inactive).

B9: Nup50 (protein)
chain: MAGKRQATSNLNHENWDLEEEPEERGTFRTATEEELKTRVIKKARRKIAGGSSAAEEDGAEEKTAEPKSVFSGFSGFGKPAASPAAGSPFSFLANVTAPATTSSSEPKKSAFSFGFSSSSSSADRPVSTSICGTASTSSTAPSPLPAKESTSTVDGAKPTTSIFGNISAAKKESSEAKTSSSSTSLTSTMETSEYRESVADLNRSVIKFLQDQMGKSPYCILTPVFKNYDEHLKDLQDEESARTNSTKSKTAQARSQEPVAKVSRASSPPKAATTFTFGKPSAPIGASVSPLAKKPNCTITSGGTTTTTATPLVSFGSTASFTAPVPSSSSIFSLTAKPTGEAKSDDTPKSSIFSFGAKDTTTKKDEPNFSAPKTNGFSFGLKSNNDDKPSTSLFAGFGKAPGGAGDGAKGFSFTNSATPFSLGNIHPPAAAAAPAEEEKEEDTPPKVEFKQVVEDDAIYSKRCKVFIKKDKDFGDRGVGTLYLKPVKDSEKIQLLVRADTNLGNILVNLILSKGIPCQRMGKNNVLMVCVPTPEDSKATSLLLRVKTGDEADDLLEKIKEHIK
In the case of B9, the figures for the MAPPIT interaction score with Nup153 and with Pen were 0.802 (inactive) and 3.66 (active), respectively.

B10: Naa35 (protein)
chain: MYPSTLPAEADPSTMNGSSVAEPPDFQAATAAAAAAARASSLEQDEWSVGECGFLDPDVQRTMRSGSAAEDITQYPMHGWVDVTKEFHDACAELQPGELAQDMLFGLFEAMSAIEIMDPKMDVGMGFDKQDLPPPSFEAAIATGAIKLDDLTPSELIGIYDALFSCLVSWLEGNSMDQVLFTCLYLHAPAQIKDKALRVFCTAVRNLIVVIKKIIAVAAVNEEEDFQLYGNSALLAAEKAQPATVYSSLKDVEDELIRKCKKLTSTEDWMAVVHRLRFMRHLFQVIYHVEQMASNDTVDDKVDIYKILLVASEMLPGIRNTLDRGTQPEKGSDAPNPMGFSPRIHDRSQPPAFPRSIKIRDRPSSYQFLEEMISRFKYACKVTKYKDYYSALNFFIEYSKKSGQCILSRSVLQTLFSANMRMAHGKLPMKQFLRHSVQVFNSPPVLNAKHPVAADPKVQQHLENFFRYCINMNTFTQFIRICGFNRARQRDKLARLIENFDTIQVDAARLDSMMNQLANERAMEGNEPMATALKHSTHFSTWVLYNCFRAMLIFLMSGFELELYAVHEFLYIYWYPYEFLIGFLVSALTRTENILLAQEEYAEHQSKTQSGGSGAAKNRKAAKPKKNKKTQRPYRAEIVFYHALLSLCGGMYKAMGALTKDGRVRLPLSKFDNEEIRYNRRFLPFATLTSPPPVSYAEFKNVREHMMRHSVEDLYTYAAKHFDQARNVLESIQNPDQEMLDLLQIARTNFVVMNVLARGHQKEVKRQPEFDFSKHSYFPIIKLK
For B10, in the assay with Naa30A, the MAPPIT interaction score was 3.72 (active).

B11: eIF3j (protein)
chain: MADDWESAADSEVVIRPTAAASVNKWEGEDEDEDIKDSWEDEEEKKDEEKPTKTEAPAKPKPNKALKAKLEQQALLEEEAEAKRLANLSPAEKLAEKLRLQKIQEASDLKHAQEAFGVTSTCGGLDAFNPETKEEFKEFGATLSWKVGQFRESEHFPQFVEDLVRSLCVNLSAADIKKVKMNVEILHSEKLKLEKANAKKPAGKGKGKVTLRTENDDIDGYQKYGNDFTEDYDDFM
For B11, in the assay with Nacalpha, the MAPPIT interaction score is 0.261 (inactive).
